Inconclusive results are not listed. A number with no mark means an inactive call. The call rests on the fitted dose curve; in most records, active means well fitted cell-killing curve with a large enough effect; inconclusive means small, poorly fitted or top-dose-only effect; inactive means no such curve, though single readings can be large or run the other way. Where a SMILES comes first, the peptide text is derived from it. Bridges are numbered along the chain shown (N, C = ends). [ ]: non-standard residue; d: D form. hArg = N=C(N)NCCCC[C@H](N)C(=O)O; Mpa = O=C(O)CCS

A short description of the assay: qHTS of pediatric cancer cell lines to identify multiple opportunities for drug repurposing: Primary screen for NB1643 cells (AID 1347099). Further: nearly all actives have a fitted effect of over 50% in size. The settings on record: NB1643 neuroblastoma viability, CellTiter-Glo luminescence, 48 h; series mostly up to 46 µM; activity change, negative = cytotoxic: at the top concentration. From the text:
Drug repurposing or repositioning has been offered as a strategy for drug development in oncology programs. This approach has special potential for childhood cancers and other rare or orphan diseases, where the expected return on new drug development has been a disincentive to pharmaceuticals. […] In this project we exploit the poly-pharmacology of drugs to discover new indications via phenotypic screening of a panel of 19 well-characterized cell lines derived from solid tumors seen in children and adolescents. The goal is to identify approved drugs with previously unrecognized anticancer properties that has the potential to reveal new mechanisms and biological processes involved in carcinogenesis or drug resistance. We employed a titration-based paradigm (quantitative high-throughput screening or qHTS), where all compounds were tested at multiple concentrations for their effect on cell viability. Concentration-response curves (CRCs) were derived directly from the primary screen, and both potency and efficacy values were used to identify compounds with robust bioactivity profiles. We screened the NIH Chemical Genomics Center (NCGC) Pharmaceutical Collection (NPC) and Mechanism Interrogation Plate (MIPE) small molecule collections of approved and investigational compounds against these cell lines; and measured metabolically active cells after 48 hours of compound treatment as a proxy for cell viability. […] Assay Submitter: Nathalia J. Martinez, National Center for Advancing Translational Sciences, National Institutes of Health, Rockville, MD, USA; email: natalia.martinez@nih.gov Shen, M et al. Quantitative high-throughput phenotypic screening of pediatric cancer cell lines identifies multiple opportunities for drug repurposing. Oncotarget 2017 Dec 19;9(4):4758-4772. PMID 29435139.
The cells were obtained from University of North Carolina (UNC), Pediatric Preclinical Testing Program (PPT), and Coriell Institute (CI). qHTS cell viability assay: Cells were assayed in growth media at a density of 500-1,000 cells/well. Five microliters of cells were dispensed into 1,536-well, white, solid-bottom, TC-treated plates (Greiner Bio One) using a multidrop dispenser and incubated at 37 degrees C, 5% CO2, under a humidified atmosphere for 5 hours. Twenty-three nanoliters of compounds and controls (neutral control DMSO or positive control bortezomib at final concentration of 2.3 µM) were subsequently transferred by Kalypsys pintool. For primary screens, the MIPE collection was tested at 11-point dilutions (final concentrations range from 0.78 nM to 46 µM) and the NPC collection at 8-point dilutions (final concentrations range from 0.59 nM to 46 µM). Compounds tested in follow-up screens were assayed at 11-point dilutions. Cells were incubated for 48 hours, followed by addition of 3 µL of CellTiter-Glo (Promega). After a 15 min incubation at room temperature, samples were analyzed for luminescence intensity using a ViewLux High-throughput CCD imager equipped with clear filters.
Background: qHTS replaces the single test concentration by a dilution series.
Take `NC(=O)NS(=O)(=O)c1ccc(N)cc1`: the “activity change, negative = cytotoxic” value is 2.77%.

For `O=C(O)c1ccc[n+]([O-])c1`, the “activity change, negative = cytotoxic” value was 14.2%.

In the case of `OCc1ccc(Cl)cc1Cl`, the “activity change, negative = cytotoxic” value is 11.3%.

In the case of `O=C(O)/C=C/c1ccc(Cn2ccnc2)cc1`, the “activity change, negative = cytotoxic” value is 8.38%.

Regarding `O=C(O)c1ccc(OCCCOc2ccc(C(=O)O)cc2)cc1`, the “activity change, negative = cytotoxic” value was 19.3%.

On to `NC(=O)[C@@H]1CSSCCC(=O)N[C@@H](CCCCN=C(N)N)C(=O)NCC(=O)N[C@@H](CC(=O)O)C(=O)N[C@@H](Cc2c[nH]c3ccccc23)C(=O)N2CCC[C@H]2C(=O)N1` ([Mpa][hArg]GDWPC-NH2; disulfide 1-7), for which the “activity change, negative = cytotoxic” value was 3.55%.

With `Cc1c(Cn2ccnc2)c2ccccc2n1CCC(=O)O`, the “activity change, negative = cytotoxic” value was 7.19%.

Regarding `CCCCCCCCCCCCCCCCN`, the “activity change, negative = cytotoxic” value was 13.1%.

As to `OCC(O)CS` (stereo not given), the “activity change, negative = cytotoxic” value is 10.2%.

Regarding `O=C(O)CCCCC1CCSS1` (stereo not given), the “activity change, negative = cytotoxic” value is -0.229%.

In the case of `O=C1c2ccccc2C(=O)C1c1ccc(Br)cc1`, the “activity change, negative = cytotoxic” value was -7.21%.

For the molecule `CC(=O)Nc1ccc(OCCOCCOc2ccc(NC(C)=O)cc2)cc1`, the “activity change, negative = cytotoxic” value is 13.4%.

With `O=C(O)Cc1ccc(CCNS(=O)(=O)c2ccc(Cl)cc2)cc1`, the “activity change, negative = cytotoxic” value is -9.57%.

`O=C(O)Cc1cn(-c2ccccc2)nc1-c1ccc(Cl)cc1`: the “activity change, negative = cytotoxic” value was -14.6%.

Take `CCOC(=O)[C@H](CCc1ccccc1)N[C@@H](C)C(=O)N1Cc2cc(OC)c(OC)cc2C[C@H]1C(=O)O`: the “activity change, negative = cytotoxic” value was 0%.

Regarding `CC(C)CCCC(C)CCCC(C)CCCCC(C)CCCC(C)CCCC(C)C` (stereo not given), the “activity change, negative = cytotoxic” value was 10.9%.

On to `C/C=C1\[C@H]2C=C(C)C[C@]1(N)c1ccc(=O)[nH]c1C2`, for which the “activity change, negative = cytotoxic” value is 12.4%.

Take `Nc1ccncc1N`: the “activity change, negative = cytotoxic” value was -0.923%.

With `COc1nccnc1NS(=O)(=O)c1ccc(N)cc1`, the “activity change, negative = cytotoxic” value is 4%.

In the case of `c1ccc2[nH]ccc2c1`, the “activity change, negative = cytotoxic” value is -1%.

In the case of `CC(=O)N1C[C@H](O)C[C@H]1C(=O)O`, the “activity change, negative = cytotoxic” value is -7.21%.

As for `O=C(Cn1ccnc1[N+](=O)[O-])NCc1ccccc1`, the “activity change, negative = cytotoxic” value is 5.22%.

Regarding `CCN1CC(CCN2CCOCC2)C(c2ccccc2)(c2ccccc2)C1=O` (stereo not given), the “activity change, negative = cytotoxic” value was 8.09%.

Take `Cc1c(NC(=O)c2cccnc2)c(=O)n(-c2ccccc2)n1C`: the “activity change, negative = cytotoxic” value was 26.2%.

Turning to `OC(CCN1CCCC1)(c1ccccc1)C1CCCCC1` (stereo not given), the “activity change, negative = cytotoxic” value was -7.76%.

For the molecule `COc1ccccc1Oc1c(NS(=O)(=O)c2ccc(C(C)(C)C)cc2)nc(-c2ncccn2)nc1OCCO`, the “activity change, negative = cytotoxic” value was 4.23%.

With `O=C1c2ccccc2S(=O)(=O)N1CCCCN1CCN(c2ncccn2)CC1`, the “activity change, negative = cytotoxic” value is 5.67%.

In the case of `OC[C@@H](O)[C@@H](O)[C@H](O)[C@H](O)CO`, the “activity change, negative = cytotoxic” value is 4.78%.

Regarding `C=CCNC(N)=S`, the “activity change, negative = cytotoxic” value was 8.73%.

On to `O=C(O)CCC(=O)O`, for which the “activity change, negative = cytotoxic” value was 13.8%.

With `C[C@@H](c1ncncc1F)C(O)(Cn1cncn1)c1ccc(F)cc1F` (stereo not given in full), the “activity change, negative = cytotoxic” value is 13.7%.

Take `CN1C[C@@H]2C[C@H]1CN2c1cc2c(cc1F)c(=O)c(C(=O)O)cn2C1CC1`: the “activity change, negative = cytotoxic” value is -24.9% [at 16.1 µM].

For the molecule `CC(N)CCCC(C)(C)O` (stereo not given), the “activity change, negative = cytotoxic” value is 19.3%.

Take `Cc1ccc(C(C)C)c(O)c1`: the “activity change, negative = cytotoxic” value was 10.9%.

In the case of `COc1cc(C(=O)NCCCCCC(=O)O)cc(OC)c1OC`, the “activity change, negative = cytotoxic” value is -35.2%.

Turning to `CC(CN(C)C)C(C)(O)Cc1ccc(Cl)cc1` (stereo not given), the “activity change, negative = cytotoxic” value was 2.91%.

For the molecule `O=C(O)c1cc(=O)c2ccccc2o1`, the “activity change, negative = cytotoxic” value was 0%.

Consider `O=C1CC[C@@H](C(=O)O)N1`, for which the “activity change, negative = cytotoxic” value was -1.07%.

Take `CC(=O)Oc1cccc(O)c1`: the “activity change, negative = cytotoxic” value was 14.5%.

As to `O=C1C(c2[nH]c3ccccc3c2O)=Nc2ccccc21`, the “activity change, negative = cytotoxic” value is 17.2%.

The values above are taken from PubChem BioAssay (NCATS).
